Laboratory results: PubChem BioAssay AID881 (National Center for Advancing Translational Sciences (NCATS), 2007)
In all, about 110,000 compounds went through this assay and about 610 (0.55%) were called active. About 3% were inconclusive and are not listed. This is one part of a sample in which actives are shown more often than they occur. The call rests on the fitted dose curve; in most records, active means well fitted inhibition curve with a large enough effect; inconclusive means small, poorly fitted or top-dose-only effect; inactive means no such curve, though single readings can be large or run the other way.

What follows are compounds tested against Polyunsaturated fatty acid lipoxygenase ALOX15B (Homo sapiens) (UniProt O15296) (assay: qHTS Assay for Inhibitors of 15-hLO-2 (15-human lipoxygenase 2)). Details: purified 15hLO-2, xylenol orange hydroperoxide absorbance; series mostly up to 0.0915 µM; activity change, negative = inhibition: at the top concentration.
Excerpt: Assay Overview: NIH Molecular Libraries Screening Centers Network [MLSCN] NIH Chemical Genomics Center [NCGC] MLSCN Grant: MH081283-01A1 PI Name: Holman, T.R., University of California, Santa Cruz Human lipoxygenase 15hLO-2 is a member of the closely related lipoxygenase family of enzymes which catalyze the site-specific oxidation of arachidonic acid to various hormone precursor molecules and as such is a candidate for drug development in a variety of disease areas, such as cancer and inflammation. Inhibition of 15hLO-2 activity was screened by utilizing arachidonic acid as a substrate. The extent of hydroperoxide product formation was measured by a secondary chromogenic reaction in which xylenol orange (XO, Sigma-Aldrich, cat. number 39,818-7) reacts with the ferric ions produced from the reaction between the hydroperoxide and ferrous ions. The Fe(III)-XO complex is characterized with red-shifted absorbance at 560 nm. A purified preparation of human 15hLO-2 was supplied by Professor Ted Holman, University of California, Santa Cruz.
Assay Protocol: Buffer: 25 mM Hepes pH 7.5, 0.01% Triton X-100. Reagents/Controls: Buffer in columns 3 and 4 as negative control (no enzyme). Substrate solution: 45 uM arachidonic acid (Sigma-Aldrich, St. Louis, MO) final concentration dispensed throughout the plate. Enzyme: 50 nM 15hLO-2 final concentration in columns 1, 2, 5-48. Column 1 is neutral (100% activity). Column 2 contained pin-transferred titration of NDGA (nordihidroguaiaretic acid, Sigma-Aldrich, N 5023, top concentration 10 mM in DMSO, then 1:2 dilution in duplicate). (Dilution factor: 23 nL into 4 uL.) Chromogenic detection reagent (divalent iron/xylenol orange, Fe-XO): 200 uM xylenol orange plus 300 uM ferrous ammonium sulfate prepared freshly in 50 mM sulfuric acid. Assay Steps: Three uL of enzyme were dispensed to 1536-well Greiner black clear bottom plates. Compounds and controls (23 nL) were transferred via Kalypsys PinTool. The plates were incubated for 15 min at room temperature, and then 1 uL of substrate solution was added to start the reaction. After room temperature incubation for 90 minutes, 4 uL of Fe-XO solution was added to each well followed by a short spin (1000 rpm, 15 sec) and the plates were then incubated for 30 min. The absorbance at 405 and 573 nm were measured using ViewLux (Perkin-Elmer) High-throughput CCD imager and absorbance protocol settings. The 573-to-405 absorbance ratio was used to compute reaction progress.
Further: nearly all actives have a fitted effect of over 60% in size.
On the % scale 0 is the no-effect control and ±100 the full control effect; potency means the concentration at half of the fitted maximal effect.

Sequence of Polyunsaturated fatty acid lipoxygenase ALOX15B (Homo sapiens) (O15296 whole entry, looked up): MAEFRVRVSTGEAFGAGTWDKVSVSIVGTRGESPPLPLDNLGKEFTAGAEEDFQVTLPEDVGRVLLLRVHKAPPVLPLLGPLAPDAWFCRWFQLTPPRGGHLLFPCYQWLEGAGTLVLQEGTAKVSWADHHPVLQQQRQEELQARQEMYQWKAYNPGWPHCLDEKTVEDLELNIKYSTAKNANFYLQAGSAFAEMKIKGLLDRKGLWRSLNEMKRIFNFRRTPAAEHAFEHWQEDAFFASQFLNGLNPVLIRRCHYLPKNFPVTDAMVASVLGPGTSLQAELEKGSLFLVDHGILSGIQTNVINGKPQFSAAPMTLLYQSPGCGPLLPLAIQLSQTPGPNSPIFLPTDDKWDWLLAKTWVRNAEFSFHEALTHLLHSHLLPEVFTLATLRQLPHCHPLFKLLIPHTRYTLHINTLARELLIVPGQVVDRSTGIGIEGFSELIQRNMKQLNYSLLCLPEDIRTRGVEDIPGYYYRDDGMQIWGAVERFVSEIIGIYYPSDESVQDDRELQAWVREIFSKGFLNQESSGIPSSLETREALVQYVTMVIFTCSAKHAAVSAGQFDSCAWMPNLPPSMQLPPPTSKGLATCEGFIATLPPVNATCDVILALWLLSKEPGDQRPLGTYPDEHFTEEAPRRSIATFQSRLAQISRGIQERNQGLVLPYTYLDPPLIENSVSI

Structure (SMILES)	Potency	activity change, negative = inhibition
CC(C)(O/N=C(\C(=O)N[C@@H]1C(=O)N2C(C(=O)[O-])=C(C[n+]3ccccc3)CS[C@@H]12)c1csc(N)n1)C(=O)O	–	36.8% [at 25.6 µM] (inactive)
CCCCCCCCc1[se]c2ccccc2c1Br	–	-2.05% (inactive)
CC(C)CC(C)Nc1ccc(Nc2ccccc2)cc1 (stereo not given)	1.58 µM (active)	–
Clc1ccc(C(c2ccc(Cl)cc2)n2cc[n+](C[C@@H](OCc3ccc(Cl)cc3Cl)c3ccc(Cl)cc3Cl)c2)cc1	25.1 µM (active)	–
CN(C)[C@@H]1C(=O)C(C(N)=O)=C(O)[C@@]2(O)C(=O)C3=C(O)c4c(O)cccc4[C@@](C)(O)C3CC12 (stereo not given in full)	–	7.13% (inactive)
COc1ccccc1-c1[se]c2ccccc2c1I	–	10.7% (inactive)
N#CC(C#N)=Cc1cc(O)c(O)c([N+](=O)[O-])c1	–	-26.2% (inactive)
CC(=O)NC(=O)NC(C)Cc1ccccc1 (stereo not given)	–	10.7% [at 57.1 µM] (inactive)
COC(=O)c1ccc2[se]c(CC3CCCCC3)c(I)c2c1	–	-9.39% (inactive)
CC(C)(O)c1[se]c2ccccc2c1I	–	-11.7% (inactive)
